Source: PubChem BioAssay (NCATS)
Records with an inconclusive call do not appear. Calls of active or inactive are those of the source. Calls follow the shape of the dose curve; as a rule, active = well fitted curve in the direction sought with a large enough effect; inconclusive = small, poorly fitted or top-dose-only effect, or another doubt; inactive = no such curve, though single readings can be large; an effect the other way counts as inactive or inconclusive. Non-standard residues stand in square brackets, D forms with d. Residues, ends and D or L forms follow the SMILES beside them. *: point of attachment. Nva = CCC[C@H](N)C(=O)O; Cbz = O=C(OCc1ccccc1)*

What was measured:
[1] = Quantitative High-Throughput drug screen in 47 multiple myeloma cell lines against the NCATS MIPE library collection: ARD_JJKsccE7 cell viability assay (AID 1918929)
Method in brief: (§1)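 We plated 500 myeloma cells per well, pinned in MIPE 4.0 compounds, and incubated for 48 hours at 37C. ATP was then quantified with CellTiter-Glo, with DMSO and media-only wells defining 100% and 0%.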

[2] = Quantitative High-Throughput drug screen in 47 multiple myeloma cell lines against the NCATS MIPE library collection: Karpas620_DSMZ cell viability assay (AID 1918959); also: nearly all actives have a fitted effect of over 30% in size
Method in brief: (§2)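 Myeloma cell lines, 500 cells per well, exposed to MIPE 4.0 library compounds for 48 h at 37C, 5% CO2. Viability from ATP by CellTiter-Glo luminescence; normalised to DMSO (100%) and media-only (0%) wells.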

[3] = Quantitative High-Throughput drug screen in 47 multiple myeloma cell lines against the NCATS MIPE library collection: Karpas417_ECACC cell viability assay (AID 1918961); settings: Karpas417 myeloma viability, CellTiter-Glo ATP luminescence, 48 h; viability (% of DMSO): at 45.8 µM (top of the series)
Method in brief: as §2

[4] = Quantitative High-Throughput drug screen in 47 multiple myeloma cell lines against the NCATS MIPE library collection: JIM3_ECACC cell viability assay (AID 1918963; also: nearly all actives have a fitted effect of over 35% in size)
Method in brief: as §2

[5] = Quantitative High-Throughput drug screen in 47 multiple myeloma cell lines against the NCATS MIPE library collection: JIM1_ECACC cell viability assay (AID 1918964)
Method in brief: as §1

[6] = Quantitative High-Throughput drug screen in 47 multiple myeloma cell lines against the NCATS MIPE library collection: INA6_PLB cell viability assay (AID 1918965; also: nearly all actives have a fitted effect of over 55% in size)
Method in brief: as §2

[7] = Quantitative High-Throughput drug screen in 47 multiple myeloma cell lines against the NCATS MIPE library collection: H1112_PLB cell viability assay (AID 1918967; also: nearly all actives have a fitted effect of over 30% in size)
Method in brief: as §1

[8] = Quantitative High-Throughput drug screen in 47 multiple myeloma cell lines against the NCATS MIPE library collection: JJN3_DSMZ cell viability assay (AID 1918966; also: nearly all actives have a fitted effect of over 50% in size)
Method in brief: as §1

[9] = Quantitative High-Throughput drug screen in 47 multiple myeloma cell lines against the NCATS MIPE library collection: KHM11_PLB cell viability assay (AID 1918962); also: nearly all actives have a fitted effect of over 35% in size
Method in brief: as §2

[10] = Quantitative High-Throughput drug screen in 47 multiple myeloma cell lines against the NCATS MIPE library collection: KMM1_JCRB cell viability assay (AID 1918960); also: nearly all actives have a fitted effect of over 30% in size
Method in brief: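 Myeloma cells, 500 per well, were exposed to MIPE 4.0 drugs by pin transfer for 48 h at 37 °C, 5% CO2. Viability was read as ATP luminescence with CellTiter-Glo, normalised to DMSO-only (100%) and medium-only (0%) wells.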

Measured: Potency
Potency is read from the fitted curve at half-maximal effect.

COc1cc(C)c(C=CC(C)=CC=CC(C)=CC(=O)O)c(C)c1C
active: [2] 7.43 µM | [4] 0.166 µM | [6] 5.26 µM
inactive: [1] | [3] | [5] | [7]

O=C(Nc1cc2cc[nH]c2cn1)c1ccccc1
active: [1] 10.5 µM | [2] 4.69 µM | [3] 2.96 µM | [4] 7.43 µM | [6] 8.33 µM | [8] 9.35 µM | [7] 9.35 µM

COc1ccc([C@@H]2CNC(=O)C2)cc1OC1CCCC1
active: [9] 10.5 µM | [6] 9.35 µM | [7] 2.96 µM
inactive: [1] | [2] | [3] | [8]

CC(C)Oc1ccc(C(=O)N[C@H](CNC(=O)CN(C)C)Cc2ccc(-c3cn4cccc([C@H](C)O)c4n3)cc2)cc1Cl
inactive: [3] | [8]
active: [1] 0.264 µM | [2] 0.187 µM | [4] 0.209 µM | [6] 0.0743 µM

CC(C=CC(=O)NO)=C[C@@H](C)C(=O)c1ccc(N(C)C)cc1
active: [1] 0.264 µM | [2] 0.418 µM | [3] 0.105 µM | [9] 0.372 µM | [5] 0.296 µM | [6] 0.0833 µM | [8] 0.187 µM | [7] 0.372 µM

COc1ccc(CCC(=O)c2c(O)cc(O[C@@H]3O[C@H](CO)[C@@H](O)[C@H](O)[C@@H]3O[C@@H]3O[C@@H](C)[C@H](O)[C@@H](O)[C@@H]3O)cc2O)cc1O
inactive: [1] | [2] | [3]
active: [4] 18.7 µM

CC(C=CC1=C(C)CCCC1(C)C)=CC=CC(C)=CC(=O)Nc1ccc(O)cc1
active: [1] 8.55 µM | [2] 6.05 µM | [3] 4.29 µM | [9] 17.1 µM | [6] 13.6 µM | [8] 21.5 µM | [7] 19.1 µM

CCc1ccc(C(=O)Nc2cc(CN3CCN(C)CC3)cc(C(F)(F)F)c2)cc1C#Cc1cnc2ccnn2c1
active: [1] 8.33 µM | [2] 5.26 µM | [10] 6.62 µM | [4] 7.43 µM | [6] 4.69 µM | [8] 20.9 µM | [7] 2.64 µM

C=CC(=O)Nc1cc(NC(=O)c2ccc(C)c(NC(=O)c3ccno3)c2)cc(C(F)(F)F)c1
active: [1] 5.9 µM | [2] 8.33 µM | [10] 5.9 µM | [6] 16.6 µM | [8] 18.7 µM | [7] 18.7 µM

Cc1[nH]c(C=C2C(=O)Nc3ccccc32)c(C)c1CCC(=O)O
active: [1] 20.9 µM | [2] 18.7 µM | [3] 23.5 µM | [5] 2.96 µM | [6] 3.72 µM | [8] 18.7 µM | [7] 4.18 µM

N#CNC(=NCCCCCCOc1ccc(Cl)cc1)Nc1ccncc1
active: [1] 0.0469 µM | [2] 0.0019 µM | [10] 0.0059 µM | [8] 0.0105 µM

O=C(CN1C(=O)C2(CCCC2)NC[C@H]1c1cc(F)cc(F)c1)Nc1ccc2c(c1)C[C@@]1(C2)C(=O)Nc2ncccc21
active: [5] 18.7 µM
inactive: [1] | [2] | [3] | [4] | [6] | [7]

Oc1ccc([C@@H]2Oc3ccc(O)cc3[C@@H]3CCC[C@@H]32)cc1
active: [7] 11.8 µM
inactive: [1] | [2] | [10]

CCC[C@@H](C=O)NC(=O)[C@H](CC(C)C)NC(=O)[C@H](CC(C)C)NC(=O)OCc1ccccc1 (Cbz-Leu-Leu-[Nva]-aldehyde)
active: [1] 0.332 µM | [2] 0.332 µM | [3] 0.296 µM | [9] 0.469 µM | [4] 0.935 µM | [6] 0.235 µM | [8] 1.18 µM | [7] 0.418 µM

CN(N=O)C(=O)N[C@H]1C(O)OC(CO)[C@@H](O)[C@H]1O (some centres not stated)
inactive: [1] | [2] | [10] | [4] | [7]

CN(C)CC(=O)N1CCC(c2ccc(NC(=O)c3ncc(C#N)[nH]3)c(C3=CCCCC3)c2)CC1
active: [1] 3.32 µM | [3] 2.35 µM | [9] 20.9 µM | [6] 14.8 µM | [7] 18.7 µM
inactive: [2]

Cc1ccc(O)c(C(CCN(C(C)C)C(C)C)c2ccccc2)c1 (configuration not stated)
inactive: [1] | [2] | [10] | [8] | [7]

N#Cc1c(C2CCNCC2)cc(-c2c(O)cccc2OCC2CC2)nc1N
active: [1] 3.72 µM | [2] 9.35 µM | [3] 2.64 µM | [9] 11.8 µM | [4] 18.7 µM | [6] 16.6 µM | [8] 18.7 µM
